{"source": "the supplement of paper PMC7393113", "note": "± gives the standard deviation of the averaged measurements.", "data": [{"test_system": "iBMDM (immortalised mouse bone-marrow-derived macrophages), LPS-stimulated", "assay": "mitochondrial superoxide (MitoSOX fluorescence) fold increase over unstimulated control; higher = more LPS-induced mitochondrial ROS (less inhibition)", "settings": "inhibitor concentration: 500 nM; LPS: 100 ng/ml; time after LPS: 1 h", "how_it_was_run": "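Mitochondrial superoxide was expressed as fold induction over untreated macrophages. Immortalised mouse bone-marrow-derived macrophages were pretreated with kinase inhibitors (500 nM) for 30 min, loaded with 1 μM MitoSox for 10 min and stimulated with LPS (100 ng/ml). MitoSox fluorescence (excitation 510 nm, emission 580 nm) was read hourly over 4 h, and the three replicates were averaged.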", "values": [{"compound": "Cc1ccccc1CN1C2=NCCN2C(=O)C2=C1CCN(Cc1ccccc1)C2", "mitochondrial superoxide": "1.16 ± 0.042"}, {"compound": "O=C(Nc1ccc(OC(F)(F)F)cc1)c1sccc1NCc1ccnc2ccccc12", "mitochondrial superoxide": "1.21 ± 0.044"}, {"compound": "Cn1cc(-c2cnn3c(N)c(Br)c([C@@H]4CCCNC4)nc23)cn1", "mitochondrial superoxide": "1.12 ± 0.091"}, {"compound": "Cn1cc(-c2ccc3nnc(C(F)(F)c4ccc5ncccc5c4)n3n2)cn1", "mitochondrial superoxide": "1.4 ± 0.062"}, {"compound": "Cc1ccccc1-n1c(Cn2nc(-c3cccc(O)c3)c3c(N)ncnc32)nc2cccc(C)c2c1=O", "mitochondrial superoxide": "1.28 ± 0.017"}, {"compound": "CC(C)(C)c1cc(NC(=O)Nc2ccc(-c3cn4c(n3)sc3cc(OCCN5CCOCC5)ccc34)cc2)no1", "note": "[Quizartinib (AC220)]", "mitochondrial superoxide": "1.15 ± 0.027"}, {"compound": "Cn1c(Nc2ccc(C(F)(F)F)cc2)nc2cc(Oc3ccnc(-c4ncc(C(F)(F)F)[nH]4)c3)ccc21", "mitochondrial superoxide": "1.13 ± 0.08"}, {"compound": "CC(C)(C)n1nc(-c2ccc(Cl)cc2)c2c(N)ncnc21", "mitochondrial superoxide": "1.11 ± 0.019"}, {"compound": "O=C1NC(=O)/C(=C/c2ccc3nccc(-c4ccncc4)c3c2)S1", "mitochondrial superoxide": "1.12 ± 0.055"}, {"compound": "Nc1nc(Nc2ccc(S(N)(=O)=O)cc2)nn1C(=O)c1c(F)cccc1F", "mitochondrial superoxide": "1.15 ± 0.04"}, {"compound": "Cc1ccc(-c2nn(C(C)(C)C)c3ncnc(N)c23)cc1", "mitochondrial superoxide": "1.18 ± 0.043"}, {"compound": "COc1ncc(-c2ccc3nccc(-c4ccnnc4)c3c2)cc1NS(=O)(=O)c1ccc(F)cc1F", "mitochondrial superoxide": "1.28 ± 0.049"}, {"compound": "N#Cc1c(Oc2ccc(F)c(NC(=O)Cc3cccc(C(F)(F)F)c3)c2)ccc2nc(NC(=O)C3CC3)sc12", "mitochondrial superoxide": "1.35 ± 0.087"}, {"compound": "CNC(=O)c1cc(Oc2ccc(NC(=O)Nc3ccc(Cl)c(C(F)(F)F)c3)c(F)c2)ccn1", "note": "[Regorafenib (BAY 73-4506)]", "mitochondrial superoxide": "1.5 ± 0.04"}]}]}
